Screening results: PubChem, National Center for Advancing Translational Sciences (NCATS)
Hits are enriched below; roughly 5.6% of the tested compounds scored in any of these assays.
Gal4-VP16 FLuc: Gal4-VP16 reporter inhibition counter-screen | Potency, µM (top dose mostly 53.6 µM), without a hit: top-dose activity, negative = inhibition, most hits filed as inhibitors | 310,000 compounds, 3.5% hits | Drosophila S2 Gal4-VP16 UAS-luciferase, luminescence, 20 h;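 note: Gal4-VP16 expression switched on by copper sulfate through the metallothionein promoter; potency is the fitted concentration of half-maximal effect; nearly all actives have a fitted effect of over 50% in size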
RORgamma inh: blocks mouse ROR gamma transcriptional activity; 310,000 compounds, 5.4% hits; Drosophila S2 Gal4-RORgamma UAS-luciferase reporter, 20 h; Potency, µM (highest dose often 53.6 µM), for inactives: at the highest dose activity change, negative = inhibition, hits mostly inhibitors; note: potency is the fitted concentration of half-maximal effect; nearly all actives have a fitted effect of over 60% in size
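Stably transfected Drosophila Schneider cells are the test system, with ROR gamma fused to Gal4 and luciferase under UAS control; luminescence is read after 20 hr of 700 uM copper sulfate induction at ambient temperature.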
PKM2 act: activators of human pyruvate kinase M2; P14618; purified PKM2, Kinase-Glo ATP luminescence, activation; response scale: 0% is enzyme alone, no compound; Potency, µM (doses to about 57.5 µM), without a hit: at the highest dose activation, usual class: activators; 260,000 compounds, 0.34% hits; note: potency is the fitted concentration of half-maximal effect; nearly all actives have a fitted effect of over 55% in size
Target sequence (P14618 whole entry, looked up): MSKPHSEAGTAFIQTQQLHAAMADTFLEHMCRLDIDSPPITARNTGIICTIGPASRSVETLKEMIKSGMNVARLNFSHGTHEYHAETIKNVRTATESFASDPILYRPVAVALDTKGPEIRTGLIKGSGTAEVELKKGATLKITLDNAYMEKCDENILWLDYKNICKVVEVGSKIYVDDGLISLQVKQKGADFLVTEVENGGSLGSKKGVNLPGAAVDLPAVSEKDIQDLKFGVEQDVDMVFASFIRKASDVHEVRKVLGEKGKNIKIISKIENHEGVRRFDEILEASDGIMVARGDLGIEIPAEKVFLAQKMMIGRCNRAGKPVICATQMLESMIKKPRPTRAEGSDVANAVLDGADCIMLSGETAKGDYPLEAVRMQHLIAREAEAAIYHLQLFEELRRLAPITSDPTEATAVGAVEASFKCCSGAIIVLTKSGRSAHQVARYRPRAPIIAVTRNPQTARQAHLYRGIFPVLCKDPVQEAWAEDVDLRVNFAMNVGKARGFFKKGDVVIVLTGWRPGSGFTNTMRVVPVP
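Kinase-Glo luminescence reports ATP generated from ADP (0.1 mM) and PEP (0.5 mM) by purified hPK-M2 after 1 h at room temperature, pH 7.2 imidazole buffer; intermediate enzyme activity allows detecting inhibitors and activators.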
Six1-Eya2 inh: inhibitors of human Six1/Eya2 interaction | AlphaScreen GST-Six1/His-Eya2 binding, biochemical; hits give low values | activity change, % (test concentration not listed) | 360,000 compounds, 0.56% hits; in the data active = activity change below about -65%; inconclusive = mostly about -30% to -63%
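Compounds are tested against tagged Six1 and Eya2 proteins bridged by glutathione donor and nickel acceptor beads; after a one-hour incubation at 37 °C without light, AlphaScreen emission is recorded.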
CtBP-E1A blk: blocks the CtBP interaction with E1A; activity change, % (test concentration not listed); 340,000 compounds, 0.49% hits; AlphaScreen GST-E1A/His-CtBP binding, 1536-well; hits give low values; in the data active = activity change below about -65%; inconclusive = mostly about -30% to -63%
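Homogeneous bead-based format: GST-tagged E1A captured on glutathione donor beads, His-tagged CtBP on nickel acceptor beads; compounds precede bead addition by 2 h at 37 °C.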
An asterisk follows results filed as active; ? = inconclusive; . = no result shown; [ ] = remark or other dose. Unless noted, calls come from the whole dose curve; as a rule, active = well fitted curve in the direction sought with a large enough effect; inconclusive = small, poorly fitted or top-dose-only effect, or another doubt; inactive = no such curve, though single readings can be large; an effect the other way counts as inactive or inconclusive. % is set by controls: 0 for no effect and ±100 for the full control effect.

SMILES | Gal4-VP16 FLuc | RORgamma inh | PKM2 act | Six1-Eya2 inh | CtBP-E1A blk
Cc1ccc(S(=O)(=O)N2CCCC2CNC(=O)C(=O)NCc2ccccn2)cc1 (stereo not drawn) | . | . | . | -18 | -22
CSc1cccc(NC(=S)N2CCCN(Cc3cccc(Cl)c3)C2)c1 | ? | 10µM* | -5% | -11 | -19
CCOC(=O)N1C(COCc2ccccc2)C=CCS1(=O)=O (stereo not drawn) | -1% | 16% | . | . | .
CC(NC(N)=O)C(=O)Nc1ccc(Cl)c(S(=O)(=O)Nc2ccc(Br)cc2)c1 (stereo not drawn) | 3.2µM* | 6.3µM* | -27% | 5 | -2
CC(=O)Nc1ccc(S(=O)(=O)N2CCN(S(=O)(=O)N3CCC(C)CC3)CC2)cc1 | -25% | -17% | 1% | -1 | 7
CCCCOc1cccc(C(=O)Nc2ccc(NC(=O)c3cccs3)cc2)c1 | 0.1µM* | ? | . | 32 | 3
O=C(O)c1cc(O)c2c(c1)[C@@H]([C@H]1c3cc(C(=O)O)cc(O)c3C(=O)c3c(O[C@@H]4O[C@H](CO)[C@@H](O)[C@H](O)[C@H]4O)cccc31)c1cccc(O[C@@H]3O[C@H](CO)[C@@H](O)[C@H](O)[C@H]3O)c1C2=O | . | . | . | ? | 9
CCC(Sc1ccc2nnc(-c3ccc(F)cc3)n2n1)C(=O)OC (stereo not drawn) | 0% | 20µM* | -2% | -9 | 12
CN1C2=C(C(=O)CC(C)(C)C2)C(c2cccs2)C2=C1CC(C)(C)CC2=O | . | . | . | 14 | 3
O=C(OCC1CO1)C1CCCCC1C(=O)OCC1CO1 (stereo not drawn) | 1% | 26% | . | . | .
COc1cccc(CN2CC(C(=O)N3CCCO3)CCC2=O)c1 (stereo not drawn) | 6% | 3% | 4%[0.46 µM] | 2 | 10
O=C(Nc1ccccc1N1CCN(C(=O)c2ccccc2)CC1)c1ccc([N+](=O)[O-])o1 | ? | 5.6µM* | 1% | -28 | -10
COc1ccc(C(=O)NC(=S)N2CCN(c3ccccc3O)CC2)cc1 | . | . | . | -10 | 1
COC(=O)c1ccc(NC(=O)CCS(=O)(=O)c2ccc(Br)cc2)cc1 | 11µM* | 8% | 1% | -13 | -1
Cn1cnc([N+](=O)[O-])c1S(=O)(=O)Oc1ccccc1 | . | . | . | -2 | 0
O=S(O)CO | -1% | 14% | . | . | .
CCN(CC)c1ccc2cc(-c3nc4ccccc4[nH]3)c(=O)oc2c1 | -7%[0.365 µM] | 2.8µM* | 3% | 22 | 5
COC(=O)c1c(NC(=S)Nc2ccccc2Cl)sc(C)c1C | 6.3µM* | 2.8µM* | -2% | -4 | 8
CCCCCCn1c(-c2cccs2)n[nH]c1=S | ? | 2µM* | -1% | 2 | 0
COC(=O)N/N=C\c1cc(Br)ccc1OCc1ccccc1 | 7% | ? | 5% | -1 | -8
Cc1ccc2nc(N3C(=O)CNC3=S)sc2c1 | 3.5µM* | 1µM* | -34% | ? | ?
COCCN(C(=O)CSc1nc2ccccc2s1)c1c(N)n(Cc2ccccc2)c(=O)[nH]c1=O | . | . | . | 0 | -6
COC(=O)c1ccc(COc2ccccc2/C=N/Nc2cccc(C(=O)O)c2)cc1 | -3% | -10% | 0% | -12 | 0
CCOC(=O)COc1ccc2c(C)c(CCN(CC)CC)c(=O)oc2c1Cl | -1% | -14% | . | . | .
CC1CCc2nc3sc4c(c3c(N)c2C1)CCCC4 (stereo not drawn) | -14% | -36% | 10% | -5 | 13
SMILES | Gal4-VP16 FLuc | RORgamma inh | PKM2 act | Six1-Eya2 inh | CtBP-E1A blk
CSc1nc(N)nc(SCC(=O)Nc2ccc(Cl)cc2)c1C#N | -11% | 3% | 4µM* | -6 | -11
Cc1ccc(N=C2NC(=O)/C(=C/c3cccn3C)S2)cc1 | -10% | -42% | 1% | -7 | .
O=C(/C=C/[C@H]1O[C@@H](n2cnc3c(NC(=O)c4ccccc4)ncnc32)[C@H](O)[C@@H]1O)NCCc1ccc(F)cc1 | . | . | . | 6 | 1
N#CC1=C(N)SC(N)=C(C#N)C1c1c(Cl)cccc1Cl | ? | 8.9µM* | -1% | -5 | 0
O=C(Cn1cnc2ccccc21)N/N=C/c1cccs1 | 1% | -42% | 7% | 2 | 2
COc1cccc(CN2CCCC(C(=O)N3CCCCC3)C2)c1 (stereo not drawn) | 0% | -19% | . | 6 | .
COc1ccc(-c2n(Cc3ccccc3)c3ccccc3[n+]2Cc2ccccc2)cc1 | 5µM* | 5.6µM* | 0% | -5 | 0
Cc1cccc(-c2nsc(SCC(=O)Nc3nccs3)n2)c1 | -14% | 11µM* | 6% | 2 | 9
COc1ccc(CNC(=O)C[C@H]2C[C@H](C(=O)N(C(C)C)C(C)C)[C@@]3(C)c4[nH]c5cc(-c6ccco6)ccc5c4CCN3C2=O)cc1OC | . | . | . | -21 | ?
O=C(NC(=S)Nc1ccccn1)c1cncc(Br)c1 | 7.9µM* | 7.9µM* | 4% | -9 | -13
Cc1cc(C)c(S(=O)(=O)NCCCn2ccnc2)cc1C | -13% | 24% | -1% | -11 | 1
O=C(NCCc1cccc(Cl)c1)c1cccs1 | ? | ? | -2% | 0 | 8
CCN(CC)S(=O)(=O)c1ccc(NC(=O)COC(=O)CNS(=O)(=O)/C=C/c2ccccc2)cc1 | -2% | -1% | -20% | -14 | -81*
Cc1c(CCC(=O)O)c(=O)oc2cc(OCc3ccccc3Br)ccc12 | 3.2µM* | -40% | . | -6 | .
CN(CC(=O)NC(c1ccccc1)c1ccccc1)Cc1nc2ccccc2c(=O)[nH]1 | 13µM* | ? | -5% | -13 | -10
CC(C)COc1ccc(CNC(=S)Nc2ccccc2)cc1Cl | 13µM* | 5µM* | . | -7 | 6
O=C(N/N=C\c1ccc([N+](=O)[O-])s1)c1cncc(Br)c1 | 1.1µM* | 0.71µM* | 0% | -16 | ?
Oc1ccc(O)c(-c2cnns2)c1 | ? | 3.2µM* | -18% | -3 | -1
Cc1nc(C)c(C(=O)NNS(=O)(=O)c2ccc3ccccc3c2)s1 | 1µM* | ? | 0% | 10 | 21
Cc1ccc(NC2CCCN(C(=O)c3ccc4[nH]ccc4c3)C2)cc1C (stereo not drawn) | -10% | 16% | 0% | -14 | -3
COC(=O)c1ccccc1NCC(=O)c1ccc(OC)cc1 | 18µM* | 29% | 2% | 10 | 6
Oc1ccccc1-c1nnc(COc2ccccc2)o1 | ? | 10µM* | ? | 2 | 9
Cc1cccc(C)c1OCc1nnc(SCC(=O)Nc2nccs2)o1 | -4% | -9% | 12% | -85* | -91*
CCOc1ccc(S(=O)(=O)Nc2cccc(C(=O)N(C)Cc3cccc(OC)c3OC)c2)cc1 | 2% | ? | 2% | -8 | 3
CC1(C)NC(=O)N(CC(=O)N2CCN(c3cccc(Cl)c3)CC2)C1=O | . | . | . | 2 | 7
CCOc1ccc(C(=O)N/N=C/c2ccccc2[N+](=O)[O-])cc1 | ? | -33% | -1% | -1 | 9
C/C(=N/NC(=O)CN1CCN(S(=O)(=O)c2ccc(C)cc2)CC1)c1ccco1 | -2% | 14% | -1% | 5 | 3
O=C(N/N=C/c1ccc(-c2cccc(C(F)(F)F)c2)o1)c1cccc(F)c1 | 1.3µM* | 2µM* | 5% | -15 | -15
CCOC(=O)C1CCCN(Cc2nc(N)nc(Nc3ccc(Cl)cc3)n2)C1 (stereo not drawn) | ? | 13µM* | -8% | -7 | -11
